Test results as given in PubChem BioAssay AID2685 (National Center for Advancing Translational Sciences (NCATS), 2010).
Hit rate of the full screen: of about 320,000 compounds, about 2,100 (0.66%) were called active. Another 53% or so got no clear call; they are omitted. The sample holds actives, similar compounds and a random draw of the others, so the mix is not that of the screen. Calls come from the whole dose curve; as a rule, active = well fitted inhibition curve with a large enough effect in the signal ratio, with a control signal flat (not every such curve was filed as active); inconclusive = small, poorly fitted or top-dose-only effect, or effect the other way, or a change in a side signal; inactive = flat fitted curve, though single readings scatter; the % refers to the signal ratio.

Assay: qHTS Assay for Lipid Storage Modulators in Drosophila S3 Cells;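 for cell number change: cells counted by Cell Tracker Red CMTPX staining in the red channel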; for lipid storage change, negative = inhibition: % is set by controls: 0 for no effect and ±100 for the full control effect
Conditions: BODIPY lipid droplet fluorescence, 18-24 h, cells fed with added oleic acid; cell number change: measured here: cell count max response; series mostly up to 46.1 µM; lipid storage change, negative = inhibition: at the top concentration
How it was run: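 Drosophila S3 cells loaded with oleic acid (400 uM, as added) and compounds at several concentrations; lipid droplets imaged by 488-nm laser-scanning cytometry, 500–530 nm intensity and object ratio to cell channel. Percent activity normalized to 20 uM Triacsin C.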
Potency is the fitted concentration of half-maximal effect.

SMILES	lipid storage change, negative = inhibition	cell number change [%]	outcome	Potency
COc1ccc(NC(=O)c2ccc(C(=O)Nc3ccc(OC)cc3OC)cc2)c(OC)c1	–	1.2	inactive	–
CC1CCc2cc(F)ccc2N1C(=O)CSc1nnc2c(n1)[nH]c1ccc(F)cc12 (stereo not drawn)	–	-17.4	inactive	–
CC(C)[C@H](NS(=O)(=O)c1ccc(Cl)cc1)C(=O)OCC(=O)c1c(N)n(C)c(=O)n(C)c1=O	–	-5.89	–	29.1 µM (active)
Cc1ccc(NC(=O)CSc2nnc(CNC(=O)c3ccco3)n2C)cc1	18% (inactive)	–	–	–
CC(=O)Nc1ccc(S(=O)(=O)N2CCCC2)cc1	-4.71% (inactive)	12.4	–	–
COc1ccc(C2CCCN2C(=O)Nc2ccc(Cl)cc2)cc1OC (stereo not drawn)	-5.01% (inactive)	-6.06	–	–
CCN1CCN(Cc2ccc(NC(=O)c3ccc(C)c(NC(=O)c4cccc5[nH]ccc45)c3)cc2C(F)(F)F)CC1	-1.09% (inactive)	-3.74	–	–
CCCN(C(=O)/C=C/c1nc2ccccc2s1)C1CCS(=O)(=O)C1 (stereo not drawn)	-2.18% (inactive)	10.5	–	–
Cc1cc(C)nc(SCC(=O)N/N=C/c2cccc([N+](=O)[O-])c2)n1	–	0.279	inactive	–
COc1ccc(S(=O)(=O)N2CCCCC2)cc1NCC(=O)Nc1ccc(C)cc1	11.5% (inactive)	-1.26	–	–
COc1ccccc1CNC(=O)c1ccc(C)s1	7.86% (inactive)	2.24	–	–
O=C(NCc1csc2ccc(Cl)cc12)Nc1ccccc1	-4.18% (inactive)	-21.1	–	–
O=C(O)CSc1nnnn1C1CCCCC1	-2% (inactive)	12.8	–	–
CC(=O)N=c1c(C#N)cc2c(=O)n3cccc(C)c3nc2n1CCCOC(C)C	5.07% (inactive)	13.1	–	–
COC(=O)c1ccc(CON2C(=O)c3ccccc3C2=O)cc1	-5.5% (inactive)	-3.96	–	–
O=C(Cc1ccccc1)NCc1n[nH]c(=S)n1-c1ccc(Br)cc1	1.65% (inactive)	12.1	–	–
COCCCNC(NC(=O)c1ccc(Cl)cc1)C(Cl)(Cl)Cl (stereo not drawn)	-10.7% (inactive)	18.7	–	–
CCC(=O)Nc1ccc(/C=C(\C(C)=O)C(=O)c2ccccc2)cc1	–	-16.8	inactive	–
CC(=O)c1ccc(S(=O)(=O)N2CCN(C(=O)c3ccccc3Cc3ccccc3)CC2)cc1	–	–	inactive	–
Cc1cc(C)n2c(SCC#N)nnc2n1	–	–	inactive	–
CCC(CC)C(=O)NCCc1ccc(F)cc1	–	0.621	–	25.9 µM (active)
CCOC(=O)C(=O)NNc1ccc(Cl)cc1	7.67% (inactive)	0.213	–	–
O=C(CSc1ccc(Cl)cc1)Nc1cccc(-c2nc3ncccc3o2)c1	–	-12.7	–	1.3 µM (active)
COc1ccc(S(=O)(=O)N2CCCC2C(=O)Nc2ccc(C(C)=O)cc2)cc1 (stereo not drawn)	10.3% (inactive)	-11.3	–	–

SMILES	lipid storage change, negative = inhibition	cell number change [%]	outcome	Potency
O=C(Cc1cccc(F)c1)N1CCCC(CO)(Cc2ccc(F)cc2F)C1 (stereo not drawn)	18.2% (inactive)	17.6	–	–
Nc1ccc(S(=O)(=O)c2ccc(N)c(N)c2)cc1	1.95% (inactive)	15.7	–	–
COc1ccc(CC(=O)Nc2cccc3c2CCCC3)cc1	-15.9% (inactive)	-12.6	–	–
CSc1nc(C)c(Cl)c(C)c1C#N	10.8% (inactive)	-6.02	–	–
O=S(=O)(c1cccs1)N1CCN(S(=O)(=O)c2cccs2)CC1	0.709% (inactive)	5.37	–	–
Cc1ccc(C(=O)OCC(=O)NCCC2=CCCCC2)cc1N	1.1% (inactive)	–	–	–
Cc1ccc(C(=O)N/C(=C\c2cccs2)C(=O)NCc2cccnc2)cc1	15.8% (inactive)	10.4	–	–
Cc1ccccc1NS(=O)(=O)c1ccc(C(=O)N2CCN(S(=O)(=O)c3ccccc3)CC2)cc1	–	-28	–	3.26 µM (active)
S=C(NCc1ccccc1)NCc1cccc(Cl)c1	–	7.23	inactive	–
CC[C@@H]1CC=C[C@H]2[C@H]1C(=O)N(Cc1ccccc1)[C@H]2c1ccc2ccccc2c1	–	–	inactive	–
OC(CNCc1cccnc1)COc1ccc2ccccc2c1 (stereo not drawn)	-13.2% (inactive)	-3.7	–	–
Cc1nn(C(C)C(=O)O)c(C)c1[N+](=O)[O-] (stereo not drawn)	-18.1% (inactive)	3.58	–	–
CC1=C(C)CC(C(=O)Nc2ccc3c(c2)OCO3)C(C(=O)O)C1 (stereo not drawn)	14.7% (inactive)	-0.481	–	–
CC1(c2ccccc2Cl)NC(=O)N(CC(=O)NCCC2=CCCCC2)C1=O (stereo not drawn)	–	–	inactive	–
CC(C)N(C(=O)c1ccc2nc(-c3ccccc3)c(-c3ccccc3)nc2c1)C(C)C	–	-9.21	–	1.64 µM (active)
Cc1ccccc1CNC(=O)CCC(=O)N1CCOc2ccc(Cl)cc21	6.67% (inactive)	5.19	–	–
O=C(CCc1nnc(C2(c3ccc(Cl)cc3)CCC2)o1)NC1CC1	0.737% (inactive)	6.23	–	–
O=C(COc1ccc([N+](=O)[O-])cc1)Nc1ccc(N2CCN(C(=O)c3ccco3)CC2)cc1	–	-6.49	–	2.06 µM (active)
O=c1c(Cl)c2oc3ccccc3nc-2c2ccccc12	–	13.2	–	11.6 µM (active)
COc1ccc(CNC(=O)C2CCCN(S(=O)(=O)c3cnc[nH]3)C2)cc1 (stereo not drawn)	–	-8.84	–	8.2 µM (active)
O=S(=O)(NCc1ccccc1)c1ccc(Cl)cc1	-5.46% (inactive)	-16.1	–	–
O=c1oc(-c2cc3ccccc3o2)nc2sc3c(c12)CCCC3	0.767% (inactive)	-5.74	–	–
Cc1ccc(-c2nc(NC(=O)c3nn(C)cc3[N+](=O)[O-])sc2C)cc1	–	27.2	inactive	–
